Rows were chosen to be rich in hits. Some 1.2% of all compounds tested hit in one or more screens of this group.
RGS7-Gao = modulates binding of RGS7 to human Galphao. P09471. Multiplexed bead flow cytometry; actives lie on both sides. binding response (% of control), % at 10 µM. 220,000 compounds, 0.35% hits; in the data active = binding response below about 49% or above about 150%; inconclusive = no clear call, values can overlap the other calls; inactive = in between;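 note: fluorescent Galphao held in activated GDP-AlF4 state binding bead-coupled RGS7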
Avidin bead fluor = compound fluoresces at 488/530 nm on avidin beads; compound fluorescence 488/530 nm, flow cytometry; active compounds read high; fluorescence (KMESF) at 10 µM; 220,000 compounds, 0.38% hits; in the data active = fluorescence above about 47
RGS8-Gao = modulates binding of RGS8 to human Galphao | P09471 | multiplexed bead flow cytometry; actives lie on both sides | response (percent of control binding), % at 10 µM | 220,000 compounds, 0.34% hits | AID 1423; in the data active = response below about 60% or above about 140%; inactive = in between;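 note: Galphao activated as the GDP aluminium fluoride complex binding bead-coupled RGS8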
GSH bead fluor = GSH bead compound fluorescence profile; GSH beads flow cytometry, compound fluorescence 488/530 nm; active compounds read high; fluorescence (KMESF) at 10 µM; 190,000 compounds, 0.25% hits; in the data active = fluorescence above about 89;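 note: glutathione beads carrying GST-tagged Bcl family fusion proteins plus one bare bead set; values are compound well signal with DMSO vehicle wells as background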
RGS16-Gao = modulates binding between human RGS16 and Galphao. O15492+P09471. bead-based flow cytometry RGS16-Galphao binding, fluorescence; actives lie on both sides. binding response (% of control), % at 10 µM. 220,000 compounds, 0.38% hits;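 note: Galphao activated by GDP with aluminum fluoride before binding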
RGS4-Gao reg = modulates binding of RGS4 to human Galphao | P09471 | Multiplexed bead flow cytometry; actives lie on both sides | binding response (% of control), % at 10 µM | 220,000 compounds, 0.33% hits; in the data active = binding response below about 49% or above about 150%; inactive = in between;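 note: fluorescent Galphao activated with aluminum fluoride binding bead-coupled RGS4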
RGS4-Gao HTS = modulates binding between human RGS4 and Galphao; shares compounds with RGS16-Gao; multiplexed bead flow cytometry, RGS–Galpha-o binding; RGS4–Galpha-o binding response, % at 10 µM; 1,600 compounds, 99% hits;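 note: fluorescently labeled Galpha-o bound to GDP with aluminium fluoride binding biotinylated RGS beads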
Target sequence (P09471 whole entry, looked up): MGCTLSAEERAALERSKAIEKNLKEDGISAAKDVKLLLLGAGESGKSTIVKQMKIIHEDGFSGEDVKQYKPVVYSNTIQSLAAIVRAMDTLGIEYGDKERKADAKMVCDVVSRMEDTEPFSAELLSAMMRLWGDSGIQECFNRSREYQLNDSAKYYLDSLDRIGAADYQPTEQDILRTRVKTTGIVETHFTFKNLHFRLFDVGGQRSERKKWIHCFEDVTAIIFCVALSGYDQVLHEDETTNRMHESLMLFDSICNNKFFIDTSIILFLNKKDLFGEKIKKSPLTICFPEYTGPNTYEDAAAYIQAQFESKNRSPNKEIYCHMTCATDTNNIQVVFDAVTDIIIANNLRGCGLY
Target sequence (P49798 whole entry, looked up): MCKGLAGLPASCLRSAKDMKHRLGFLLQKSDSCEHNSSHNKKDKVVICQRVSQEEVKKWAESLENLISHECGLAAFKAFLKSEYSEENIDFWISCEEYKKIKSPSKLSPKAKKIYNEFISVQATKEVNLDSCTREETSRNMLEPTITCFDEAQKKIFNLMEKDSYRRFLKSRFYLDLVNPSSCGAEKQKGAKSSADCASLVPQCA
Avidin counter = interferes with biotinylated probe binding to avidin beads. shares compounds with RGS16-Gao. streptavidin beads, fluorescein-biotin binding, flow cytometry. inhibition, % at 10 µM. 1,700 tested, under 10 active;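 active = inhibition above 50%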;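 note: median green fluorescence of gated singlet beads compared with DMSO control wells; 0% = DMSO wells and 100% = complete loss of bead fluorescence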
RGS8-Gao confirm = confirmation of regulators of human RGS8-Galphao interaction; shares compounds with RGS16-Gao; bead-based flow cytometry RGS8-Galphao binding, fluorescence; actives lie on both sides; binding response (% of control), % at 10 µM; 1,700 compounds, 3% hits; in the data active = binding response below about 72% or above about 130%; inactive = in between;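 note: Galphao activated as GDP AlF4 complex before binding bead RGS8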
RGS7-Gao single = confirmation of regulators of human RGS7-Galphao interaction; response (percent of control binding), % at 10 µM; shares compounds with RGS16-Gao; bead-based flow cytometry RGS7-Galphao binding; actives lie on both sides; AID 1837; 1,700 compounds, 7.8% hits; in the data active = response below about 75% or above about 130%; inactive = in between;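 note: fluorescent Galphao activated with GDP and aluminum fluoride binding bead-coupled RGS7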
RGS16-Gao single = confirmation of regulators of human RGS16-Galphao interaction; bead-based flow cytometry, RGS16-Galphao binding; actives lie on both sides; shares compounds with RGS16-Gao; 1,700 compounds, 4% hits; response (% of control binding), % at 10 µM; in the data active = response below about 74% or above about 130%; inactive = in between;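 note: Galphao activated as the GDP aluminium fluoride complex binding bead-coupled RGS16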
RGS4-Gao single = confirmation of regulators of human RGS4-Galphao interaction; binding response (% of control), % at 10 µM; RGS4-Galphao binding, multiplexed bead flow cytometry; actives lie on both sides; AID 1840; shares compounds with RGS16-Gao; 1,700 compounds, 4% hits; in the data active = binding response below about 74% or above about 130%; inactive = in between
RGS19-Gao conf = confirmation of regulators of human RGS19-Galphao interaction | shares compounds with RGS16-Gao | bead-based flow cytometry RGS19-Galphao binding; actives lie on both sides | response (percent of control binding), % at 10 µM | 1,700 compounds, 5% hits; in the data active = response below about 50% or above about 160%; inactive = in between;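 note: 100% = no compound control and 0% = blank background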
An asterisk follows results filed as active; ? = inconclusive; . = no result given; [ ] = another dose, or the depositor's remark. Unless noted, the rule behind the calls is not given here.

SMILES	RGS7-Gao	Avidin bead fluor	RGS8-Gao	GSH bead fluor	RGS16-Gao	RGS4-Gao reg	Avidin counter	RGS8-Gao confirm	RGS7-Gao single	RGS16-Gao single	RGS4-Gao single	RGS19-Gao conf	others
O=c1[nH]c(=O)n(Cc2ccco2)c(O)c1C=NCc1cccs1	95	32	97	13	95	96	.	.	.	.	.	.
Cc1c(C(c2ccc(F)cc2)c2c(O)c3ccccc3oc2=O)c(=O)n(-c2ccccc2)n1C (centres undefined)	38*	3	46*	21	84	67	0	108	110	113	106	112	RGS4-Gao HTS=67*
O=C(NC12CC3CC(CC(C3)C1)C2)OC1CN2CCC1CC2 (centres undefined)	?	10	101	.	128	167*[activator]	1	100	102	99	100	100
O=C(O)CC1OCC=C2CN3CCC45C6=CC(=O)C(=O)C([N+](=O)[O-])=C6NC4C1C2CC35 (centres undefined)	?	2	69	.	47	46*	-1	99	97	97	101	98
COc1ccc(NP(=O)(Nc2ccc(OC)cc2)Oc2ccccc2)cc1	104	23	98	15	106	100	.	.	.	.	.	.
C=CC[N+]1(C)C2CCC1CC(O)C2 (centres undefined)	102	3	100	12	97	98	.	.	.	.	.	.
CN(c1ccc(OCC(=O)N2CCN(C/C=C/c3ccccc3)CC2)cc1)S(=O)(=O)c1cccs1	?	8	103	.	103	107	.	.	.	.	.	.
O=P(Nc1ccccc1)(Nc1ccccc1)Oc1ccccc1	81	5	62	30	10*	80	0	99	106	103	105	106	RGS4-Gao HTS=80*
Nc1c([N+](=O)[O-])cc(F)c(N2CCNCC2)c1Br	39*	0	52*	10	40	44*	0	104	101	104	99	89
c1ccc(CCn2nnnc2CN2CCC(n3nnc4ccccc43)CC2)cc1	128	6	161*[activator]	7	434	131	-1	105	105	105	103	106	RGS4-Gao HTS=131*
O=C1/C(=C\c2ccccc2)C2OCC=C3CN4CCC56c7ccccc7N1C5C2C3CC46 (centres undefined)	?	10	104	.	104	102	.	.	.	.	.	.
Cc1cccc(N2C(=O)NC(=O)/C(=C\c3cccn3-c3ccc(Cl)cc3)C2=O)c1	233*[activator]	402*	89	12	95	129	.	.	.	.	.	.	RGS4-Gao HTS=129*
C/C(=N\N1CCN(C)CC1)c1c(O)[nH]c(=O)[nH]c1=O	100	4	102	16	105	100	.	.	.	.	.	.
CC(C)(CN)CC(=O)O	?	8	96	.	93	91	.	.	.	.	.	.
CC(C)N1C(=O)CC2(CC[N+](C)(CCOC(=O)C(O)(c3ccccc3)c3ccccc3)CC2)C1=O (centres undefined)	27*	4	32*	34	25*	32*	3	104	102	101	102	85
O=[N+]([O-])c1cc(-n2cnnn2)c(O)c([N+](=O)[O-])c1	?	6	100	.	98	104	.	.	.	.	.	.
O=c1[nH]c(=S)n(Cc2ccco2)c(O)c1C=NCc1cccs1	.	.	.	40	.	.	-1	87	53*	74*	66*	47*
